Compound activity: PubChem BioAssay, Sanford-Burnham Center for Chemical Genomics
Rows were chosen to be rich in hits. Some 4.1% of all compounds tested hit in one or more screens of this group.
NR3A LBD binder = NR3A (human) ligand-binding domain modulation; NR3A LBD differential scanning fluorimetry, Tm shift; 0% = protein alone, 100% = glycine-bound protein; hit rate 2.5% among 340,000; Tm shift relative to glycine control, % at 25 µM;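 active means melting temperature shift of at least 10% of the positive control shift, at one fixed dose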
MPTP block = permeability transition pore inhibition; isolated mouse mitochondria, Ca2+ swelling absorbance, 30 min; inhibition, % at 10 µM; hit rate 1.4% among 360,000; AID 602449;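 active means inhibition of 50% or more, scaled per plate between neutral and stimulator controls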
FAS-TE inh = inhibitors of human fatty acid synthase thioesterase domain; P49327; hit rate 0.67% among 360,000; inhibition, % at 15 µM; recombinant FAS-TE, OMFH fluorogenic substrate, fluorescence endpoint; AID 602261;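 active means compounds whose normalised, plate-corrected inhibition of enzyme fluorescence in the single-dose primary screen is 50% or more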
MIN6 prolif = MIN6 beta-cell proliferation induction | MIN6 cells proliferation, ATPlite luminescence, 48 h; cells starved in 0.2% serum; 100% = growth in 10% serum | proliferation, % at 10 µM | hit rate 0.29% among 330,000 | AID 2380;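 active means compounds whose signal lies at least 3.5 SD above the mean of all wells on their plate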
p-CIP stab down = p/CIP protein destabilization; hit rate 0.01% among 290,000; Q05BA5; decrease of EGFP signal, % at 10 µM; F442A p/CIP-EGFP cells, EGFP fluorescence, 16 h;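 active means EGFP signal decrease of at least 30% at 10 µM or well 3 SD below plate mean, unless failing retest; inactive means the rest, including hits failing retest or dose response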
FAS-TE inh conf = FAS thioesterase (human) inhibition, confirmation. shares compounds with FAS-TE inh. recombinant FAS-TE, OMFH fluorogenic substrate, fluorescence. inhibition, % at 15 µM. hit rate 45% among 2,300. AID 624325;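 active means compounds inhibiting the enzyme by at least 50% at 15 µM in any one of the replicates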
Numbers stand for hits.

`CCSc1ccc(C(=O)NCC(=O)O)cc1` gave NR3A LBD binder inactive, MPTP block inactive, FAS-TE inh inactive, MIN6 prolif inactive and p-CIP stab down inactive.
`COc1ccc(S(=O)(=O)N(C)[C@H]2C[C@H]3c4cc(N5CCN(C)CC5)ccc4CCN3C(=O)[C@H]2[C@H](C)O)cc1` gave MPTP block inactive and FAS-TE inh inactive.
COCCn1c(C)cc(C2=NNC(=Nc3ccc(Cl)cc3Cl)SC2)c1C was read as NR3A LBD binder inactive, MPTP block inactive, FAS-TE inh inactive, MIN6 prolif inactive and p-CIP stab down inactive.
`O=C(Nc1ccccn1)c1ccc(Br)c(S(=O)(=O)N2CCCC2)c1` gave NR3A LBD binder inactive, MPTP block inactive, FAS-TE inh inactive, MIN6 prolif inactive and p-CIP stab down inactive.
`COc1ccc([N+](=O)[O-])cc1NC(=O)Nc1ccccc1` gave NR3A LBD binder inactive, MPTP block inactive, FAS-TE inh 58, MIN6 prolif inactive, p-CIP stab down inactive and FAS-TE inh conf 62.
O=C(CCCc1ccccc1)Nc1cccc([N+](=O)[O-])c1 was read as NR3A LBD binder inactive, MPTP block inactive, FAS-TE inh 66, MIN6 prolif inactive, p-CIP stab down inactive and FAS-TE inh conf 60.
Screening COC(=O)[C@@]1(Cc2ccc(F)cc2)[C@H]2c3cc(C(=O)N(C)C)n(CCc4ccc(OC)c(Br)c4)c3C[C@H]2CN1C(=O)c1ccccc1 returned NR3A LBD binder inactive, MPTP block inactive, FAS-TE inh 80.9, MIN6 prolif inactive, p-CIP stab down inactive and FAS-TE inh conf inactive.
Cc1ccc([N+](=O)[O-])cc1NC(=O)CCc1ccccc1 was read as NR3A LBD binder inactive, MPTP block inactive, FAS-TE inh 50, MIN6 prolif inactive, p-CIP stab down inactive and FAS-TE inh conf 52.
`O=C(O)c1cccc(NC(CNS(=O)(=O)c2ccc(Cl)cc2)c2ccccc2)c1` (stereo not given) gave NR3A LBD binder inactive, MPTP block inactive, FAS-TE inh inactive, MIN6 prolif inactive and p-CIP stab down inactive.
N#Cc1c(-c2ccccc2)c(-c2ccccc2)nn(CC(=O)NNC(=O)Nc2ccc(Cl)cc2)c1=O was read as NR3A LBD binder 15, MPTP block inactive, FAS-TE inh 76, MIN6 prolif inactive, p-CIP stab down inactive and FAS-TE inh conf 78.
C[C@]1(C(=O)NCc2cc(F)cc(C(F)(F)F)c2)C=C[C@@H](Cc2ccccc2)N1C(=O)c1ccccc1 was read as NR3A LBD binder inactive, MPTP block inactive, FAS-TE inh 68, MIN6 prolif inactive, p-CIP stab down inactive and FAS-TE inh conf inactive.
`CC(C)(CNC(=O)c1ccc([N+](=O)[O-])c(Cl)c1)CNC(=O)c1ccc([N+](=O)[O-])c(Cl)c1` gave NR3A LBD binder inactive, MPTP block inactive, FAS-TE inh 56, MIN6 prolif inactive, p-CIP stab down inactive and FAS-TE inh conf 63.
CC(C)C(NC(=O)C12CC3CC(CC(C3)C1)C2)C(=O)N/N=C/C1=C(N2CCOCC2)C(=C\c2ccc([N+](=O)[O-])cc2)/CC1 (stereo not given) was read as NR3A LBD binder inactive, MPTP block inactive, FAS-TE inh 79, MIN6 prolif inactive, p-CIP stab down inactive and FAS-TE inh conf inactive.
Screening CC(=O)Nc1ccc(-c2ccnc3c2CC(C(=O)Nc2cccc(OC(F)(F)F)c2)O3)cc1 (stereo not given) returned MPTP block inactive and FAS-TE inh inactive.
For COc1ccc(C(=O)C[n+]2ccc(-c3nnc4n3CCC4)cc2)cc1 the results were NR3A LBD binder inactive, MPTP block inactive, FAS-TE inh inactive, MIN6 prolif inactive and p-CIP stab down inactive.
Cc1nc2ccccn2c1-c1csc(Nc2cccc(O)c2)n1 was read as NR3A LBD binder inactive, MPTP block inactive, FAS-TE inh inactive and p-CIP stab down inactive.
CC(C)OC(=O)[C@H]1[C@H](c2ccc(Cl)cc2)[C@@](C#N)(C(N)=O)[C@@H]2C=CC(C(N)=O)=CN21 was read as NR3A LBD binder inactive, MPTP block inactive, FAS-TE inh 59, p-CIP stab down inactive and FAS-TE inh conf 59.
For COc1cc(/C=N/NC(=O)c2ccccc2)ccc1O the results were NR3A LBD binder inactive, MPTP block inactive, FAS-TE inh inactive, MIN6 prolif inactive and p-CIP stab down inactive.
